Source: PubChem (Broad Institute)
The entries come from a sample that favours hits as a whole.
PD-1 reversal: reversal of PD-1 mediated T-cell inhibition. 29,000 tested, under 10 active. primary human CD4 T cells, PD-L1 beads, CellTiter-Glo 96 h. activation, % (no concentration beside the values); call rule not given here;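 also: 0% = median vehicle wells and 100% = positive control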
NOMO-1 viab: STK33 inhibitor candidate reducing NOMO-1 cell viability | NOMO-1 AML viability, CellTiter-Glo luminescence, 72 h | inhibition, % (concentration not given with the values) | 7.5% of 37,000 active | AID 2330; in the data active = inhibition above about 80%; inconclusive = no clear call, values can overlap the other calls
ROS inducer: raises reactive oxygen species in U2OS cancer cells. U2OS ROS induction, H2DCF-DA fluorescence. ROS induction (% of piperlongumine), % at 10 µM. 2% of 46,000 active; in the data active = ROS induction above about 79%, passing the limit was not always enough; inconclusive = no clear call, values can overlap the other calls;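 also: 0% = DMSO vehicle median and 100% = reference compound median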
* = called active by the depositor; ? = inconclusive; . = not tested or not shown.

SMILES | PD-1 reversal | NOMO-1 viab | ROS inducer
NC(=O)CN1CCCCCC1=O | . | . | -14
CCOC(=O)c1cc(C)nc(Sc2ccccc2NC(=O)c2cccc(C(F)(F)F)c2)c1C#N | -1 | 114* | 45
CC1CC(C)CN(C(=O)c2ccc(CNS(=O)(=O)c3ccc(F)cc3)cc2)C1 (centres undefined) | . | . | 21
Cc1nn(CC(=O)NCC2CCCO2)c(=O)c2cc3occc3n12 (centres undefined) | . | . | -12
C[C@H](CO)N1C[C@H](C)[C@H](CN(C)Cc2ccc(C(=O)O)cc2)Oc2ccc(NC(=O)Nc3ccc(C(F)(F)F)cc3)cc2CC1=O | 2 | 18 | -5
C[C@@H]1CN([C@@H](C)CO)C(=O)c2cc(NC(=O)Cc3ccccc3)ccc2O[C@@H]1CN(C)C(=O)Nc1ccc(C(F)(F)F)cc1 | -2 | 73 | 94*
Cc1nn(Cc2ccc(C(=O)n3cc(Cl)cn3)o2)c(C)c1Cl | . | . | -11
CCCNC(=O)c1ccc(OCC)cc1 | . | . | 6
Cc1ccc(-c2nnc(Nc3ccccc3)c3ccccc23)cc1S(=O)(=O)N1CCCCC1 | . | . | 66
CN(C)C(=S)NC(Cc1ccccc1)c1ccccc1 (centres undefined) | . | . | 0
COC(=O)c1cc2sccc2n1Cc1cc(=O)n2ccccc2n1 | . | . | -12
CC1CCN(S(=O)(=O)c2ccc3c(c2)OCC(=O)N3)CC1 | . | . | 10
O=C(CSc1nc2ccccc2nc1N1CCCC1)Nc1ccccc1 | -2 | 43 | 0
CC1CCN(C(=O)c2ccc(-c3nn(C)c(=O)c4ccccc34)cc2)CC1 | . | . | 9
CC1CC(=O)c2c(ccc3c2C(=O)c2c(O[C@@H]4O[C@@H](C)[C@H](O)[C@@H](O)[C@H]4O)cccc2C3=O)C1 (some centres undefined) | 1 | 26 | -2
COCCOC(=O)N1C(=O)[C@@]2(c3cc(C#CC4=CCCCC4)ccc31)[C@H](C(N)=O)[C@H]1C(=O)O[C@H](c3ccccc3)[C@H](c3ccccc3)N1[C@@H]2c1ccc(O)cc1 | . | . | 6
O=C(NCC(=O)N1CCCCCC1)c1cccs1 | . | . | -6
O=C(NCCc1ccccc1)c1ccc2c(c1)sc1nc(-c3ccccc3)cn12 | . | . | 53
Cc1ccc(S(=O)(=O)N(C)C[C@@H]2Oc3ccc(NC(=O)Nc4ccc5c(c4)OCO5)cc3CC(=O)N([C@H](C)CO)C[C@@H]2C)cc1 | 0 | 102* | 33
CC(=O)Nc1ccc(NC(=O)Cn2cnc3c(oc4ccccc43)c2=O)cc1 | . | . | 37
C[C@@H]1CN([C@@H](C)CO)C(=O)c2cc(NC(=O)Cc3cn(C)c4ccccc34)ccc2O[C@H]1CN(C)Cc1ccc(C(F)(F)F)cc1 | -1 | 91* | 22
COc1cc(C(=O)/C=C/Nc2ccccc2C(N)=O)cc(OC)c1OC | . | . | 15
C[C@H](CO)N1C[C@H](C)[C@H](CN(C)CC2CCCCC2)Oc2ccc(NC(=O)Nc3cccc4ccccc34)cc2CC1=O | . | 99* | 9
O=C(CSCC(=O)c1ccc2c(c1)Cc1ccccc1-2)Nc1ccccc1 | . | . | 26
Cc1csc2sc(-c3ccnc(SCC(=O)NCc4ccccc4)n3)c(C)c12 | -2 | 113* | 62
SMILES | PD-1 reversal | NOMO-1 viab | ROS inducer
C[C@@H]1CN([C@H](C)CO)C(=O)c2cccc(NC(=O)Nc3ccccc3)c2O[C@@H]1CN(C)Cc1ccc(Oc2ccccc2)cc1 | 0 | 32 | 13
COc1ccc(NC(=O)Nc2cccc3c2O[C@@H](CN(C)Cc2ccc(C(F)(F)F)cc2)[C@H](C)CN([C@H](C)CO)C3=O)cc1 | -3 | 84* | 23
COCCNC(=O)c1c(NC(=O)c2nc(SC)ncc2Cl)sc2c1CCCC2 | -5 | 138* | -1
Cc1cccc(Oc2ccc(NC(=O)C3CCC(C)CC3)cc2)c1 (centres undefined) | . | . | 13
CC(=O)O[C@@H]1CC2C(C)(C)C(=O)C=C[C@]2(C)C2CC[C@@]3(C)[C@H](c4ccoc4)OC(=O)[C@H]4O[C@]43[C@@]21C (some centres undefined) | . | 58 | 33
C[C@H](CO)N1C[C@H](C)[C@H](CN(C)CC2CC2)Oc2c(NC(=O)CCCCCC(=O)Nc3ccccc3N)cccc2C1=O | 0 | 22 | -7
COc1ccc(S(=O)(=O)Nc2ccc3c(c2)CC(=O)N([C@H](C)CO)C[C@@H](C)[C@@H](CN(C)S(=O)(=O)c2c(C)noc2C)O3)cc1 | 0 | 7 | 89*
COc1ccc(NC(=O)Nc2ccc3c(c2)C(=O)N([C@@H](C)CO)C[C@H](C)[C@H](CN(C)Cc2ccc4c(c2)OCO4)O3)cc1 | 1 | 98* | 2
Cc1cccc(N=C2NC(=O)/C(=C3/C(=O)N(CC(=O)O)c4ccccc43)S2)c1C | . | . | -16
COc1cccc(-n2nnc3c(=O)n(CC(=O)c4ccc(Cl)cc4)cnc32)c1 | . | . | 2
O=C(NC1CCCC1)c1c(NC(=O)c2cc(-c3cccnc3)nc3ccccc23)sc2c1CCCC2 | . | 8 | .
C[C@H](CO)N1C[C@H](C)[C@H](CN(C)CC2CCCCC2)Oc2ccc(NC(=O)Nc3ccc(C(F)(F)F)cc3)cc2CC1=O | -5 | 128* | 153*
COc1cc2c(cc1OC)C(COc1cc(C)cc(C)c1)N(C(=O)Cc1cccs1)CC2 (centres undefined) | . | . | 25
CC(Cc1ccccc1)NC(=O)CC(c1ccccc1)c1cc(Br)ccc1O (centres undefined) | . | . | -2
Cc1nnc(Sc2cc(C(=O)NCCN(C)Cc3ccccc3)c3ccccc3n2)s1 | . | . | 22
CC(=O)Nc1ccc(NC(=O)/C=C/c2ccccc2)cc1 | . | . | 3
Cc1ccc(S(=O)(=O)Nc2ccc3c(c2)CC(=O)N([C@@H](C)CO)C[C@@H](C)[C@@H](CN(C)Cc2ccc(C(=O)Nc4ccccc4N)cc2)O3)cc1 | 1 | 109* | 53
Cc1ccc(S(=O)(=O)Nc2ccc3c(c2)C(=O)N([C@H](C)CO)C[C@@H](C)[C@@H](CN(C)Cc2ccc(C(F)(F)F)cc2)O3)cc1 | -2 | 122* | 5
O=C(CC1(O)C(=O)Nc2ccccc21)C1CC2C=CC1C2 (centres undefined) | . | . | -8
O=C(CN1C(=O)C2C3C=CC(C4CC34)C2C1=O)Nc1ccc(Oc2ccccc2Cl)cc1 (centres undefined) | . | -1 | .
C[C@@H]1CCCCO[C@H](CN(C)Cc2ccccc2)[C@@H](C)CN([C@H](C)CO)C(=O)c2cc(NC(=O)Nc3ccccc3)ccc2O1 | . | 33 | 21
O=C(CSc1nc2c(c(C(F)(F)F)n1)CCCCC2)NCCC1=CCCCC1 | . | . | -8
Cc1ccc(S(=O)(=O)Nc2ccc3c(c2)CC(=O)N([C@@H](C)CO)C[C@@H](C)[C@@H](CN(C)CC2CC2)O3)cc1 | . | 8 | 15
C[C@H]1CN([C@@H](C)CO)C(=O)c2cc(NC(=O)Nc3ccc(C(F)(F)F)cc3)ccc2O[C@H]1CN(C)C(=O)Nc1ccc(C(F)(F)F)cc1 | -2 | 120* | 13
O=C(Nc1ccccc1Br)c1ccccc1Oc1ccccc1 | . | . | -5
SMILES | PD-1 reversal | NOMO-1 viab | ROS inducer
CCCN(CCC)C(=O)c1cc(S(=O)(=O)N2CCc3ccccc32)cn1C | . | . | -1
O=C(Nc1ccc(OC(F)(F)F)cc1)OC1CN(C(c2ccccc2)c2ccccc2)C1 | . | . | 0
C[C@@H]1CN([C@@H](C)CO)C(=O)Cc2cc(NC(=O)CCCCCC(=O)Nc3ccccc3N)ccc2O[C@@H]1CN(C)Cc1ccc(-c2ccccc2)cc1 | 1 | 142* | 21
c1ccc(CN2CCOCCN(Cc3ccccc3)CCOCC2)cc1 | -1 | 87* | 24
c1coc(CCC2NCCn3cccc32)c1 (centres undefined) | -4 | 57 | -1
CC1CCCCN1S(=O)(=O)c1ccc(C(=O)O)cc1 (centres undefined) | . | . | 4
O=C(NCc1ccco1)c1ccc2c(=O)n(C3CCCCC3)c(SCc3cccc(F)c3)nc2c1 | . | . | 17
CC(C)(C)c1ccc(-c2nnc(-c3ccccc3NC(=O)CCC(=O)O)o2)cc1 | . | . | 73
